This passage reports Potency results from PubChem BioAssay (Tox21).

SMILES strings stand for the structures. Inconclusive results are not listed. A call without a number means that no potency is given here. The source made the active and inactive calls. Calls follow the shape of the dose curve; as a rule, active = well fitted activation curve with a large enough effect in the repeat runs; inconclusive = weak or mixed curves, or effect the other way; inactive = no such curve, though single readings can be large or run the other way.

The nature of the test: qHTS assay to identify small molecule agonists of the retinoic acid receptor (RAR) signaling pathway (AID 1159553). As to conditions: C3RL4 RARE luciferase reporter, agonist, 6 h; activation: at 73.3 µM (top of the series) unless noted. Put shortly:
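Reporter readout comes from luciferase under RARE control in C3RL4 cells; compound exposure lasts 6 hr at 37 C in 5% CO2, and luminescence is recorded following a 30 min room-temperature incubation with reagent.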
On the technique in general: Quantitative high-throughput screening tests each substance at several concentrations.
For the compound `C=CC(=O)NCOCCCC`, the Potency entry was “inactive”.

For the compound `OC[C@H]1O[C@@H](Oc2ccc(O)cc2)[C@H](O)[C@@H](O)[C@@H]1O`, the Potency entry was “inactive”.

On to `CCCCC(CC)COC(=O)c1ccc(C(=O)OCC(CC)CCCC)cc1` (stereo unspecified), for which the Potency result was “inactive”.

In the case of `COCN(COC)c1nc(N(COC)COC)nc(N(COC)COC)n1`, the Potency entry is “inactive”.

For `Cc1cccc(C)c1[N+](=O)[O-]`, the Potency result is “inactive”.

With `CCCCCCC(=O)O`, the Potency result was “inactive”.

Regarding `OCC(O)CS` (stereo unspecified), the Potency entry was “inactive”.

On to `O=C1OC(=O)c2c(Cl)c(Cl)c(Cl)c(Cl)c21`, for which the Potency result was “inactive”.

As to `CCOC(=O)CC(=O)OCC`, the Potency entry is “inactive”.

As to `Cc1cc(C)cc(O)c1`, the Potency result is “inactive”.

Consider `OCC(CO)(CO)CO`, for which the Potency entry was “inactive”.
